Assay outcomes (PubChem BioAssay)
HP1b chromo inh: inhibitors of HP1-beta chromodomain binding to methylated histone tails; P83916; AlphaScreen HP1-beta / biotin-H3K9me3 peptide binding; Potency, µM (titrated, usually from 114 µM), usual class: inhibitors; hit rate 0.56% among 390,000; also: nearly all actives have a fitted effect of over 70% in size
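Compound inhibition of the preformed complex between 50 nM HP1-beta and 50 nM biotinylated H3K9me3 peptide was read by AlphaScreen. Buffer was PBS pH 7.4 with 0.01% Tween-20. Incubations ran 30 min at room temperature, with 10 ug/mL donor/acceptor beads.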
Sfp PPTase inh: inhibitors of Bacillus subtilis Sfp phosphopantetheinyl transferase | Q9F4F7 | Biochemical Sfp PPTase activity, qHTS | Potency, µM, actives largely listed as inhibitors | hit rate 3.5% among 310,000 | AID 1490;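 also: the enzyme is Sfp with the accession as filed and its product quenches rhodamine fluorescence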
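Reaction rates are the 30-min fluorescence difference (ex 525, em 598 nm) in wells containing 15 nM Sfp, 5 uM rhodamine-CoA and 12.5 uM BHQ-2-YbbR at pH 7.6 with 10 mM MgCl2.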
BAZ2B inh: inhibitors of human BAZ2B bromodomain; Potency, µM (doses to about 114 µM), most hits filed as inhibitors; hit rate 4.4% among 360,000; AlphaScreen BAZ2B-H3K14Ac peptide displacement; also: nearly all actives have a fitted effect of over 60% in size
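BAZ2B 50 nM plus b-H3(5-23)K14Ac 50 nM, PBS pH 7.4/0.01% Tween-20, 30 min RT; compound added (max 110 uM), 30 min RT; streptavidin donor/Ni-chelate acceptor beads 10 ug/mL final, 20 min dark; AlphaScreen read.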
L3MBTL1 inh: blocks human L3MBTL1; Q9Y468; AlphaScreen L3MBTL1–H3K9me1 peptide binding; Potency, µM (top dose mostly 57.1 µM), most hits filed as inhibitors; hit rate 0.66% among 230,000; also: nearly all actives have a fitted effect of over 60% in size
Target sequence (Q9Y468 whole entry, looked up): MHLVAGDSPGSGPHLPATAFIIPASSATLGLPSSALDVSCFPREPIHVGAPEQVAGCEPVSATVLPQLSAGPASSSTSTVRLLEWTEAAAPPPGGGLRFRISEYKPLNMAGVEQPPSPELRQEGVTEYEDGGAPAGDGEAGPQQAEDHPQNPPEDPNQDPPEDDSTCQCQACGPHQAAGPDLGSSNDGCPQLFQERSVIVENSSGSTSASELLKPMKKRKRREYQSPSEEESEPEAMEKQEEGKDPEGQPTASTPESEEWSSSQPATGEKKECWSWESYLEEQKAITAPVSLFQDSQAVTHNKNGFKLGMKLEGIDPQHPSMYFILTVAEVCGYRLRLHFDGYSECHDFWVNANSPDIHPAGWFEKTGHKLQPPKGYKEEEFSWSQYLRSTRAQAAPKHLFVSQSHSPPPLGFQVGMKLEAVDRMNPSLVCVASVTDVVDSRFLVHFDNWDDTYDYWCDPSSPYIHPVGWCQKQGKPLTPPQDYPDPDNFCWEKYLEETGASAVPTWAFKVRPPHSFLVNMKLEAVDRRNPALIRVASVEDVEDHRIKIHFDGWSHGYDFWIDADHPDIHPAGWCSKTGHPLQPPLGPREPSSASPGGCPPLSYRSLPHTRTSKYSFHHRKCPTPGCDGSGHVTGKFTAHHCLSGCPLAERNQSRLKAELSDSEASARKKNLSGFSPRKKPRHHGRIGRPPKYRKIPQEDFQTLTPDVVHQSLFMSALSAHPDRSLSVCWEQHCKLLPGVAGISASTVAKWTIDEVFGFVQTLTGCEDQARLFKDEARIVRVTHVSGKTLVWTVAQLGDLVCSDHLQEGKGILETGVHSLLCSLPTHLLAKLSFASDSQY
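AlphaScreen proximity signal between nickel-chelate acceptor and streptavidin donor beads (final 10 ug/mL) reports binding of 50 nM L3MBTL1 to 75 nM biotin-H3 K9me1 peptide; complex incubated with compounds 30 min at room temperature; cefsulodin titration as control.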
JMJD2A Tudor: blocks the human JMJD2A Tudor domain; O75164; AID 504339; AlphaScreen JMJD2A-Tudor / H3K4me3 peptide binding; Potency, µM (titrated, usually from 114 µM), usual class: inhibitors; hit rate 4.4% among 390,000; also: nearly all actives have a fitted effect of over 50% in size
G9a inh: inhibitors of human histone lysine methyltransferase G9a; Potency, µM (highest dose often 102 µM), hits mostly inhibitors; AID 504332; G9a H3K9 monomethylation, AlphaScreen, 2 h; hit rate 8.8% among 350,000; also: nearly all actives have a fitted effect of over 75% in size
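AlphaScreen detection with an anti-monomethyl H3K9 antibody quantified product after a 2 h room-temperature reaction containing 500 nM biotinylated H3K9 peptide, 20 µM SAM and 20 nM enzyme, which had been preincubated 15 min with compound.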
Numbers stand for hits; 0 = inactive; ? = inconclusive; - = no result shown; [ ] = another dose, or the depositor's remark. Sampled rows, rich in hits. Any-hit rate of the full collection: about 12%. Calls follow the shape of the dose curve; as a rule, active = well fitted curve in the direction sought with a large enough effect; inconclusive = small, poorly fitted or top-dose-only effect, or another doubt; inactive = no such curve, though single readings can be large; an effect the other way counts as inactive or inconclusive.

SMILES	HP1b chromo inh	Sfp PPTase inh	BAZ2B inh	L3MBTL1 inh	JMJD2A Tudor	G9a inh
O=C(NC(=S)NNC(=O)c1ccco1)c1ccc(Br)cc1	0	0	0	-	0	22.4µM
CCOC(=O)c1cnn(-c2cccc(Cl)c2)c1C1CCN(C(=O)OC(C)(C)C)CC1	0	-	-	-	0	0
C=CCNc1nc(-c2sc(NC(=O)CC)nc2C)cs1	0	0	?	0	0	8.91µM
CCOc1ccccc1Nc1sc(C(=O)c2ccccc2)c(N)c1C(=O)NCCc1ccccc1	0	-	0	-	0	?
CC(=O)N1CCc2cc(C(=O)CN3CCCCC3)ccc21	0	0	0	0	0	50.1µM
O=C(OCC#CCSc1nnc(-c2cccc3ccccc23)o1)c1cccc(C(F)(F)F)c1	-	-	-	-	0	-
Cc1ccc(S(=O)(=O)N2CCCCC2)cc1NC(=O)CNc1ccc(C(F)(F)F)cc1	0	-	0	0	0	56.2µM
Cc1ccccc1Nc1nc(=O)c2cc([N+](=O)[O-])ccc2s1	0	?	0	0	0	35µM
O=C(Cn1cnc2cc([N+](=O)[O-])ccc2c1=O)Nc1ccc2c(c1)OCO2	0	0	?	0	0	40µM
CC(=O)Nc1ccc(-c2nnc(SCc3ccc(C)cc3)n2C)cc1	0	0	0	-	0	5.01µM
COc1cc(NC(=O)Cn2nnnc2-c2ccccc2F)cc(OC)c1OC	0	-	0	-	0	0
Cc1cccc(C)c1NC(=O)CCCn1c(=O)c2cccn2c2ccccc21	0	-	0	-	0	0
CCn1c(C)csc1=NC(=O)c1ccccc1	0	0	0	0	0	0
CCCc1cc(-c2n[nH]c(=S)n2CC)cs1	0	0	0	-	3.55µM	?
CN(C)c1ccc(S(=O)(=O)NCC(=O)OCC(=O)NC(=O)C2CCCCC2)cc1[N+](=O)[O-]	0	-	0	0	0	0[12.7 µM]
COc1ccc(-c2cc(C)no2)cc1S(=O)(=O)NC(C)C	0	-	0	-	0	0
CCn1cc2nc(SCc3cccc(C(F)(F)F)c3)n(Cc3ccc(C)cc3)c(=O)c2n1	0	-	0	-	0	0
O=C(CN(c1cccc(Br)c1)S(=O)(=O)c1ccccc1)N/N=C/c1cc([N+](=O)[O-])ccc1O	0	-	-	-	50.1µM	-
O=C1CSC(=S)N1/N=C/c1ccc(Cl)c([N+](=O)[O-])c1	-	0	35.5µM	?	-	-
COc1ccc(NC(=O)Nc2nnc(N3CCCC3)s2)cc1	0	-	0	-	0	0
COCCNC(=O)c1ccc(C(=O)NCCOC)s1	0	0	0	0	0	0[12.7 µM]
C(=C/c1ccccc1)/CN1CCN(C(c2ccccc2)c2ccccc2)CC1	-	0	-	-	-	?
Cc1ccc(-n2ncc3c(NC4CCCCC4)ncnc32)cc1Cl	0	-	0	-	0	0
CCOc1ccc(N2C(=O)CC(NC3CCN(C(=O)c4cccc(Cl)c4)CC3)C2=O)cc1 (configuration not stated)	0	0	0	-	0	?
C=CCSC1=C(C#N)C(c2ccccc2OCC)CC(=O)N1 (configuration not stated)	0	70.8µM	0	0	0	?
SMILES	HP1b chromo inh	Sfp PPTase inh	BAZ2B inh	L3MBTL1 inh	JMJD2A Tudor	G9a inh
Cc1ccc(C(=O)N/C(=C\c2sccc2C)C(=O)NCc2ccco2)cc1	0	0	0	0	0	0
O=c1c2ccccc2n2c(-c3ccc(Cl)cc3)nnc2n1CCc1ccccc1	0	-	0	-	0	0
O=C(O)C1Nc2c(Cl)cc(Cl)cc2C2C=CCC12 (configuration not stated)	28µM	?	25µM	3.5µM	22µM	-
C/C=C\C=C/C(=O)Nc1cccc(C2=NOC3(C2)C[C@@H](C(N)=O)N(C(=O)COc2ccc(Cl)cc2)C3)c1 (some centres not stated)	?	20µM	?	-	71µM	?
COc1ccc(C(=O)/C=C/c2ccc(OC)c(O)c2)c(F)c1	0	50µM	0	0	0	?
Cc1cc(C)n2ncc(C(=O)NC(C)C)c2n1	-	-	-	-	0	-
CCc1cc2c(NCCO)ncnc2s1	0	0	0	0	0	-
CCCOc1ccc(OCCOCCNCc2ccccc2)cc1	?	0	?	0	18µM	32µM
CCCOc1ccc(C(=O)Nc2cc(-c3nn4c(C)nnc4s3)ccc2C)cc1	0	0	0	0	39.8µM	0
O=C(NCc1ccncc1)C(=O)Nc1nccs1	0	0	?	-	?	14µM
Oc1c(Br)cc(CNC2CCCCC2)cc1Br	?	-	-	-	0	-
O=C(c1ccncc1)N1CCC2(CC1)CCN(c1ccccn1)CC2	-	0	-	-	-	0[12.7 µM]
CC(C)CSc1n[nH]c(=S)s1	28µM	35µM	50µM	0	8.9µM	1.8µM
O=C(Oc1cccc2cccnc12)c1cccc(N2C(=O)C3C4CCC(C4)C3C2=O)c1 (configuration not stated)	0	45µM	10µM	?	71µM	0.79µM
Cc1ccc(C(=O)O)cc1NC(=O)c1cccs1	0	0	0	?	0	?
CN1CCN(c2ncc3nc(-c4cn(C)c5ccccc45)c(=O)n(-c4ccccc4)c3n2)CC1	-	0	-	-	-	0[0.501 µM]
O=C1Nc2ccccc2C1Cc1ccc(Br)cc1 (configuration not stated)	0	-	0	-	0	0
O=C(Nc1ccc(Cl)cc1)OCCn1nnnc1C(c1ccccc1Cl)N1CCOCC1 (configuration not stated)	0	0	0	0	35µM	0
CC1CCc2c(nc3ncnn3c2N2CC(C)OC(C)C2)C1 (configuration not stated)	0	0	0	0	0	0[2.33 µM]
CCCCc1nc2c(c3c1C[C@H](C)OC3)CN(S(=O)(=O)c1ccc(NC(C)=O)cc1)CC2	-	0	-	-	-	-
CC(c1n[nH]c(=S)n1Cc1ccccc1)N(C)C (configuration not stated)	0	89µM	0	0	?	10µM
CC(=O)Nc1sc2c(c1C(c1ccccc1)N1CCOCC1)CCCC2 (configuration not stated)	0	0	0	-	0	0
CN1C(=O)c2ccccc2Sc2ccc(NC(=O)NCc3cccc(Cl)c3)cc21	0	-	0	-	0	0
O=C(c1cc2cc([N+](=O)[O-])ccc2oc1=O)n1cccn1	0	0	0	40µM	0	45µM
CCCCCCCCOC(=O)c1c(CSC(=N)N)n(C)c2cc(Br)c(OC(C)=O)cc12	?	40µM	0	0	?	-
O=C(c1ccc2c(c1)N(Cc1ccc(Cl)cc1)C(=O)c1ccccc1S2=O)N1CCN(c2ccccc2F)CC1 (configuration not stated)	0	-	0	-	0	0
CNC(=O)c1csc(-c2cccs2)n1	0	0	0	0	0	0
